PubChem BioAssay AID651718 (The Scripps Research Institute Molecular Screening Center, 2012)
Screen size: about 360,000 compounds; about 2,700 (0.75%) were called active. Rule as the data show it: active = inhibition above about 4.5%; inactive = the rest. Many of the other results were omitted from the sample, so actives are more common in it than they were.

These compounds were tested on Methionine sulfoxide reductase A (Bos taurus) (assay: inhibition of methionine sulfoxide reductase A – biochemical, absorbance, bovine, HTS, primary screen (AID 651718;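 also: 0% = vehicle wells with enzyme and 100% = reference inhibitor wells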)). Conditions: purified bovine MsrA, absorbance read-out; at 15.5 µM; stronger effect = higher value.

inhibition, active:
COC(=O)/C(C#N)=C/c1occc1C 5.68%, COC(=O)CN1C(=O)C(O)=C(C(C)=O)C1c1ccc([N+](=O)[O-])cc1 (stereo not given) 4.6%, CCn1cc(/C=C(\NC(=O)c2ccc(C)cc2)C(=O)NCCN2CCOCC2)c2ccccc21 4.67%, CCN(CC)c1ccc(/C=N/NC(=O)CNC(=O)c2cccs2)cc1 4.8%, O=C(O)c1ccc(N/N=C/c2ccc3ncccc3c2)cc1 5.15%, CC(=O)Nc1ccc(S(=O)(=O)Oc2ccc(/C=N/N=C3/NC(=O)C(CC(=O)O)S3)cc2)cc1 (stereo not given) 5.33%, CC1CCCCN1S(=O)(=O)c1ccc(C(=O)Nc2nnc(-c3cccs3)o2)cc1 (stereo not given) 4.79%, COc1ccc(/C=C/C(=O)Nc2cccnc2)cc1OC 5.32%, O=C(O)CC1S/C(=N\N=C/c2ccccc2O)N(c2ccc(O)cc2)C1=O (stereo not given) 4.57%, COc1ccc(/C=C(/NC(=O)c2ccco2)C(=O)Nc2ccc(C(C)=O)cc2)cc1 6.24%, CCC1S/C(=N/N=C/c2ccco2)NC1=O (stereo not given) 4.55%, O=C(N/N=C/c1ccc(Br)o1)c1cncc(Br)c1 4.63%, COCCNC(=S)N/N=C/c1c(C)[nH]c2ccccc12 5.52%

inhibition, inactive:
COc1cccc2[nH]c(C(=O)NCCc3ccccc3)cc12 -0.25%, Cc1ccc(N2C(=O)C3C4C=CC(CC4)C3C2=O)cc1Br (stereo not given) -0.75%, Cc1ccc(NC(=O)CC2S/C(=N/N=C3\CCCc4ccccc43)NC2=O)cc1 (stereo not given) -0.26%, CN(CCO)c1ccc(/C=N/Nc2nncc3ccccc23)cc1 2.64%, Cc1ccc(C(=O)NC2CCCC(C)C2C)cc1S(=O)(=O)N1CCCCC1 (stereo not given) -0.29%, C#CCN([C@@H](C)C(=O)OCC)S(=O)(=O)c1ccc(Br)cc1F -0.88%, CC(/C=N/NC(=O)c1cc(-c2ccc3ccccc3c2)n[nH]1)=C\c1ccco1 2.77%, Cc1nc2ccccc2n1CC(=O)N/N=C/c1cccs1 0.96%, COc1ccc(N2C(=O)C3C(C2=O)C(C(=O)c2ccccc2)N2CCCC32)cc1 (stereo not given) 1.03%, Cc1cc(NCCc2c[nH]c3ccccc23)ccc1Oc1cccnc1 -0.9%, COCc1[nH]nc2c1C(c1ccccc1)N(c1ccccc1)C2=O (stereo not given) 2.45%, Nc1nnnn1/N=C/c1cccs1 0.3%, CCc1ccc(Oc2coc3cc(OC(=O)c4cc5ccccc5oc4=O)ccc3c2=O)cc1 1.04%, O=C(NCc1ccccc1)[C@H]1CCCN1C(=O)[C@@H]1CCCN1C(=O)c1ccc(Cl)cc1Cl -0.17%, C/C(=N\NC(=S)NC1CCCCC1)c1ccc(C)o1 2.23%, COc1ccc(/C=C2\SC(=N)N(c3ccc(F)cc3)C2=O)cc1 -0.72%, COc1cc(OC)cc(C(=O)NCCSCc2ccc(Cl)cc2)c1 -2.11%, COc1ccc(/C=N/N(C)C2=NS(=O)(=O)c3ccccc32)cc1OC 1.42%, CCOC(=O)c1c(C)[nH]c(C)c1C(=O)CSc1nc(N)cc(N)n1 0.97%, CCCCOCC1CN(CCCC)S(=O)(=O)c2c(Oc3ccc(F)cc3)cccc2O1 (stereo not given) 0.09%, COC(=O)c1ccc(CN2C(=O)[C@]3(OCCC=C[C@H]3C)c3c(Br)cccc32)cc1 1.8%, COc1ccc(CCNC(=O)CCc2ccccc2O)cc1OC -1.41%, CCOC(=O)C1CSCCS(=O)(=O)N1Cc1ccc(Cl)cc1 (stereo not given) -0.33%, CNC(=S)N/N=C/c1ccc(N2CCOCC2)s1 3.27%, COc1ccc(CN2CCCC(C(=O)N3CCCCC3)C2)cc1 (stereo not given) -0.76%, COC(=O)C1=C(C)N(Cc2cccc(C(F)(F)F)c2)C(=NCc2ccccc2)NC1c1ccccc1C(F)(F)F (stereo not given) -1.24%, CC[C@H](C)[C@H]1CNC(=O)C(=O)N1CC1CCN(CCc2ccc(OC)c(OC)c2)CC1 -0.53%, CC(C)(C)n1nc(C2CC2)c(Br)c1NC(=O)c1ccccc1F -0.05%, O=c1[nH][nH]c2c1[C@H](c1ccc(Cl)cc1)O[C@H](CCc1ccccc1)C2 -0.84%, COC(=O)N/N=C/c1ccc(-c2ccc(Cl)c(Cl)c2)o1 3.75%, CCNC(=S)NNC(=O)c1ccc2ncccc2c1 0.98%, COC(=O)[C@]12C[C@H](CC(=O)N3CCN(C(=O)C4CC4)CC3)C(=O)N(Cc3ccc4c(c3)OCO4)C1=C[C@H](C(C)(C)C)O[C@@H]2C -0.48%, Nc1[nH]c(C(=O)c2ccc(Br)cc2)c(-c2ccc3c(c2)OCO3)c1C(=O)NCCc1c[nH]c2ccccc12 1.06%, CC(=O)N1N=C(c2ccccc2)OC1c1cccnc1 (stereo not given) 0.4%, Cc1cc(C)c2cc(C#N)c(N3CCNCC3)nc2c1 0.05%, O=C(Nc1c(Cl)c(C2CC2)nn1-c1ccccc1)C(Cl)(Cl)Cl -0.78%, O=C(NCCc1nnc2ccc(SCC(=O)N3CCOCC3)nn12)c1ccccc1 -0.18%, Cc1cc(C(=O)NNC(=S)NC(C)c2ccccc2)cs1 (stereo not given) 0.13%, COC(=O)[C@]12C[C@H](CC(=O)NCc3cccc(C(F)(F)F)c3)C(=O)N(Cc3ccc4c(c3)OCO4)C1=C[C@H](COCc1ccccc1)O[C@@H]2C 0.87%, COc1cccc(NC(=O)N(C)C[C@@H]2OCc3cn(nn3)CCCC(=O)N([C@@H](C)CO)C[C@H]2C)c1 0.43%, CCCOc1cccc(C(=O)NCCCNC(=O)c2cccnc2)c1 -0.09%, Cc1cc(C(C)(C)C)cc(S(=O)(=O)Nc2ccc(C(=O)O)cc2)c1C 1.5%, COC(=O)[C@]12C[C@H](CC(=O)NCCc3ccccc3OC)C(=O)N(Cc3ccccc3)C1=C[C@H](C(C)C)O[C@@H]2C1CC1 0.87%, COc1ccccc1CNS(=O)(=O)c1cc2c3c(c1)CCC(=O)N3CCC2 0.88%, O=C(CCNC(=O)c1ccccc1)NN=Cc1ccc(Br)o1 0.9%, COc1ccc(C2C(C(C)=O)=C(O)C(=O)N2CCc2c[nH]c3ccccc23)cc1 (stereo not given) 2.78%, O=C(CC(=O)c1cccnc1)c1ccccc1 2.87%
